PubChem BioAssay AID748 (Sanford-Burnham Center for Chemical Genomics, 2007)
Out of some 96,000 compounds screened, about 100 (0.1%) were called active. This is one part of a sample in which actives are shown more often than they occur.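 How the source made its calls: active means displacement above 50% at 20 µM plus a fluorescence interference ratio under 1.5; inactive means the rest.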 Results with a measured potency or affinity are listed apart.

Target: Bcl-2-like protein 10 (Homo sapiens) (UniProt Q9HD36)
Assay: displacers of TR3 peptide from Bcl-B, primary screen, selectivity assay for Bfl-1 inhibitor project, biochemical, fluorescence polarization, FITC-TR3 peptide (AID 748);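 further: plate controls were wells without compound for no effect and wells lacking Bcl-B protein for full effect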
Conditions: FP displacement of FITC-TR3 peptide from Bcl-B; at 20 µM; stronger effect = higher value

displacement, inactive:
Cc1ccc(S(=O)(=O)Cc2ccc(C(=O)N3CCN(Cc4ccccc4)CC3)o2)cc1 16.9%, CCOC(=O)C(C(=O)OCC)c1cc(Br)c2noc3c2c1C(=O)c1ccccc1-3 -31.4%, CCCSc1nc(N)c2c3c(sc2n1)CN(C)CC3 26.6%, C/C(Cl)=C/Cn1c(=O)c2c(nc(Br)n2Cc2ccccc2)n(C)c1=O 4.3%, COc1cc(CCC(=O)OCC(=O)Nc2ncc(Cl)cc2Cl)cc(OC)c1OC 32.6%, O=C1CN(C(=O)c2cnccn2)c2ccccc2N1 7%, COC(=O)c1ccc(N2CCC(C)CC2)c(N)c1 -13.4%, CC(C)(C)C1CCC2(CC1)Nc1cccc3cccc(c13)N2 -38%, CCOC(=O)c1ccccc1NC(=O)CC(C)CC(=O)O (stereo not given) -5.5%, CN(C)S(=O)(=O)N(CC(=O)NCc1ccccc1)c1ccccc1 7.3%, CCS(=O)(=O)N1Cc2ccccc2CC1C(=O)N1CCN(c2ccccc2)CC1 (stereo not given) 27%, CCN(CC)S(=O)(=O)c1cc(C(=O)Nc2ccc(Cl)cn2)ccc1C -1.9%, Cn1c(=O)[nH]c(=O)c2c1nc(Br)n2CC(O)c1ccccc1 (stereo not given) 6.4%, c1ccc(-c2cn3c(n2)CCc2ccc4cccnc4c2-3)cc1 -7.4%, Cc1ccc(NC(=O)c2noc3c2CCCCC3)cc1 -10.5%, O=C(c1coc(=O)c(Br)c1)N1CCCc2ccccc21 18%, Clc1ccc2nc(CN3CCCCCC3)cn2c1 -3.6%, Cc1sc2nc(SCc3nc4ccccc4[nH]3)n(Cc3ccco3)c(=O)c2c1C -8.7%, CCOc1ccc(/C=N/NC(=O)COc2ccccc2-c2ccccc2)cc1 9.4%, CC(C)(C)n1ncc2c(=O)n(CC(=O)NC3CCCCC3)cnc21 -2.2%, c1coc(-c2nnc3sc(-c4cccs4)nn23)c1 4.7%, O=C(COC(=O)CCCN1C(=O)c2ccccc2C1=O)Nc1ncc(Cl)cc1Cl 43.6%, COc1ccccc1OCC(=O)NCc1ccco1 2.1%, Cc1ccc(C(=O)NC2CCCc3ccccc32)o1 (stereo not given) 1.5%, O=C(OCC(=O)N1CCN(C(=O)c2ccco2)CC1)c1cc(-c2ccc(F)cc2)nc2ccccc12 8.8%
